The source of these data is PubChem BioAssay (NCI).

The panel holds about 83,000 compounds, 20% with a hit somewhere; the sample as a whole holds those more often.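 A percent growth of 40 corresponds to 60% growth inhibition; 0 means no net growth; -100 means all cells died. Active threshold: below 10.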 Unmarked numbers belong to inactive results. Activity calls are given as the source filed them.

This assay relates to HL-60(TB) leukemia. Briefly: NCI-60 one-dose screen, 48 h (100 = growth as untreated, 0 = no growth, -100 = all killed). The following applies: 10 µM unless noted.
As for `c1ccc([Se]CCCN2CCN(CCC[Se]c3ccccc3)CC2)cc1`, the growth is 105%. Turning to `C=CC(C)(O)CC/C=C(\CO)C(=O)OC1C(C)OC(O[C@](C)(C=C)CC/C=C(\CO)C(=O)O[C@H]2C[C@@]3(C(=O)OC4OC(CO)C(O)C(O)C4OC4OC(C)C(OC5OC(CO)C(O)C5O)C(OC5OC(CO)C(O)C(O)C5O)C4O)C(CC2(C)C)C2=CCC4[C@@]5(C)CC[C@H](OC6OC(COC7OC(C)C(O)C(O)C7OC7OCC(O)C(O)C7O)C(O)C(O)C6NC(C)=O)C(C)(C)C5CC[C@@]4(C)[C@]2(C)C[C@H]3O)C(O)C1O` (stereo not given in full), the growth is -52.5% (active).

As to `COc1ccc(OC)c(/C=C2\Oc3cc(OCCN4CCCC4)ccc3C2=O)c1`, the growth was 69.2%. As for `C=C1C(=O)O[C@H]2[C@H]1CC/C(CNC(=O)Cc1c[nH]c3ccccc13)=C\CC[C@@]1(C)O[C@@H]21`, the growth is -52.4% (active). To `COc1ccc(/C=C/c2cc(N3CCOCC3)c3cc(F)c(F)cc3n2)cc1OC` belongs -8.49% (active); to `O=C(CS)Nc1ccc2ccccc2c1`, 120%; to `O=C1Nc2ccc(Cl)cc2/C1=C/c1ccc[nH]1`, 102%. The figure for `COc1ccc2c(c1)c(-c1nc(-c3cn(C)c4ncccc34)cs1)cn2CCCN1CCCCC1` is 4.1% (active). The figure for `COc1cc2nccc(Oc3ccc(NC(=O)C4(C(=O)Nc5c(F)cc(F)cc5F)CC4)cc3)c2cc1Oc1ccc(N)cn1` is 38.3%; for `CCN(CC)CCNC(Cc1ccccc1)c1ccc(OCc2ccccc2)cc1` (stereo not given) it is 46.8%. Turning to `CCn1cc(C(=O)O)c(=O)c2cc(F)c(N3CCN(CC(=O)Nc4ccc(/C(C)=N/OC)cc4)CC3)cc21`, the growth is 90.9%. On to `Clc1ccccc1-c1nc2ccccc2[nH]1`, for which the growth is 74.4%.

For the molecule `OC(c1cc2cc(Cl)c(Cl)cc2c2cc(C(F)(F)F)ccc12)C1CCCCN1` (stereo not given), the growth is -21% (active). On to `CCCCOc1ccc(C(C)(C)c2ccc(OCCCC)cc2)cc1`, for which the growth was 92.5%. For `Cn1c(=O)c2c(c3ccccc31)OC(N)=C(C#N)C21C(=O)c2ccccc2C1=O`, the growth is 98.1%.

Consider `Cc1ccc(-c2csc(NC(=O)CCCCl)n2)cc1`, for which the growth is 109%. To `O=C(Nc1ccc(Cl)c(Cl)c1)NC(CO)(CO)CO` belongs 102%; to `COc1ccc(Cn2cc3c(c2-c2cc(OC)c(OC)c(OC)c2)CCc2cnoc2-3)cc1N`, 5.54% (active). The figure for `C=CCn1c(CN2CCN(c3cc4c(cc3F)c(=O)c(C(=O)O)cn4C3CC3)CC2)n[nH]c1=S` is 90.1%; for `CCn1c2ccc(N(C)C)cc2c2cc(N(C)C)ccc21` it is 66.1%; for `O=C(NNC(=S)Nc1ccccc1)c1ccc(Nc2ncnc3c2cnn3-c2cccc(Br)c2)cc1` it is 111%. The figure for `Cc1ccc(-c2noc(C)n2)cc1` is 100%; for `N#Cc1c(N)n2c(nc1=Nc1ccc(Cl)cc1)sc1cc(Cl)ccc12` it is 117%. In the case of `CCOC(=O)c1c2c(c(C)n1Cc1ccc(OC)cc1)-c1nc(N)ncc1CC2`, the growth is 68.8%. Regarding `CC1(C)CCc2cc(-c3ccn(S(=O)(=O)c4ccc(Cl)cc4)n3)ccc2O1`, the growth was 71.9%. Consider `COc1ccc(-c2nc(SCC(C)C)nc(N/N=C(/C)c3ccc(OC)c(OC)c3)c2C#N)cc1`, for which the growth is 89.4%. Regarding `COc1ccc(/C=N/NC(N)=S)c(OC)n1`, the growth is 93.4%. Take `O=C(c1c[nH]c2ccccc12)c1n[nH]c(=S)n1-c1ccc([N+](=O)[O-])cc1`: the growth was 61.4%. Regarding `O=C(CN1C(=O)S/C(=C\C(Cl)=C\c2ccccc2)C1=O)NC1C=CS(=O)(=O)C1` (stereo not given), the growth was -5.2% (active). The figure for `C=C1C(=O)O[C@H]2[C@H]1CC/C(COC(=O)N1CCC[C@H]1C(=O)Nc1ccc(OC)c(C(N)=O)c1O)=C\CC[C@@]1(C)O[C@@H]21` is -10% (active); for `N#Cc1ccc(O)c(C2=NCC(c3ccccc3)O2)c1` (stereo not given) it is 14.5%; for `COc1ccc(-c2cc(-c3ccc(N(C)C)cc3)nc(NC(=O)c3ccncc3)n2)cc1` it is 113%. The figure for `O=C(N/N=C/[C@H](O)[C@H](O)[C@H](O)CO)c1ccc(NC(=O)c2cccnc2)cc1` is 100%; for `Cc1nc2c(c(-c3ccccc3)n1)Cc1c(ccc3ccccc13)O2` it is 103%. The figure for `O=C(CN1CCN(c2cc3c(cc2F)c(=O)c(C(=O)N/N=C/c2ccccc2)cn3C2CC2)CC1)N/N=C\c1ccccc1` is 51.1%; for `CSc1nnc(-c2sc3nnc(-c4ccccc4)c(-c4ccccc4)c3c2O)o1` it is 107%; for `S=C(S)OCN1CCOCC1` it is 106%. Regarding `CN(C)c1ccc(C(C#N)(c2ccccc2)c2ccc(N(C)C)cc2)cc1`, the growth is 61.9%. To `CCCCCCCCCOc1c(OC)cc(C2CC(=O)Nc3c2c(C)nn3-c2nc3ccccc3[nH]2)cc1OC` (stereo not given) belongs 9.26% (active); to `N#C/C(=C\c1ccc(Cl)cc1Cl)C(=O)Nc1ncc(Cc2ccc(Cl)c(Cl)c2)s1`, 98.8%.
